Laboratory results as given in the supplement of paper PMC6555819.

Columns and labels:
Assay in all cases: PBM binding z-score (relative to random genomic background probes); higher = stronger binding; sequences stand for … in GC…GCGATTGACAGCGTAGAATGAAGG
[1] = test system: PPARg:RXRa DBDmut IVT, anti-RXR (DBD mutation: RXRa K156A/R161A, NR concentration 270 nM, RXRa partner concentration 90 nM)
How it was run: (§1)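 The probes on custom Agilent 4×180K protein-binding microarrays were double-stranded, with 34-nt variable regions bearing direct-repeat seeds, single-nucleotide variants, half-site ablations and random human genomic background sequences. Incubation lasted 1 h with ligand-free nuclear receptor dimers in PBS pH 7.4, 2% milk, 0.02% Triton X-100, 1 mM DTT, 0.2 mg/mL BSA and 0.4 mg/ml salmon testes DNA. Antibodies against each partner (one per run) detected bound dimers, and fluorescence scans were regression-normalized. Binding z-scores take the random background probes as reference.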

[2] = test system: PPARg:RXRa IVT, anti-PPARg (NR concentration 270 nM, RXRa partner concentration 90 nM)
How it was run: as §1

[3] = test system: PPARg DBDmut:RXRa IVT, anti-PPARg (DBD mutation: PPARg1 K132A/R137A, NR concentration 270 nM, RXRa partner concentration 90 nM)
How it was run: as §1

[4] = test system: PPARg DBDmut IVT, anti-PPARg (DBD mutation: PPARg1 K132A/R137A, NR concentration 270 nM)
How it was run: as §1

[5] = test system: PPARg homodimer (NR concentration 180 nM)
How it was run: as §1

[6] = test system: PXR:RXRa (NR concentration 270 nM, RXRa partner concentration 90 nM)
How it was run: as §1

[7] = test system: PXR homodimer (NR concentration 270 nM)
How it was run: as §1

[8] = test system: RARa:RXR (NR concentration 270 nM, RXRa partner concentration 90 nM)
How it was run: as §1

[9] = test system: RARa homodimer (NR concentration 270 nM)
How it was run: as §1

[10] = test system: RARb:RXRa (NR concentration 270 nM, RXRa partner concentration 90 nM)
How it was run: as §1

[11] = test system: RARb homodimer (NR concentration 270 nM)
How it was run: as §1

[12] = test system: RARg:RXRa (NR concentration 270 nM, RXRa partner concentration 90 nM)
How it was run: as §1

[13] = test system: RARg homodimer (NR concentration 270 nM)
How it was run: as §1

[14] = test system: RXRa DBDmut IVT, anti-RXR (DBD mutation: RXRa K156A/R161A, NR concentration 90 nM)
How it was run: as §1

[15] = test system: RXRa homodimer (NR concentration 180 nM)
How it was run: as §1

[16] = test system: THRa:RXRa (NR concentration 90 nM, RXRa partner concentration 90 nM)
How it was run: as §1

[17] = test system: THRa homodimer (NR concentration 90 nM)
How it was run: as §1

[18] = test system: VDR homodimer (NR concentration 270 nM)
How it was run: as §1

Sequence | PBM binding z-score [1] | PBM binding z-score [2] | PBM binding z-score [3] | PBM binding z-score [4] | PBM binding z-score [5] | PBM binding z-score [6] | PBM binding z-score [7] | PBM binding z-score [8] | PBM binding z-score [9] | PBM binding z-score [10] | PBM binding z-score [11] | PBM binding z-score [12] | PBM binding z-score [13] | PBM binding z-score [14] | PBM binding z-score [15] | PBM binding z-score [16] | PBM binding z-score [17] | PBM binding z-score [18]
CTCGAAAGGTCGGGTGAGGTGAGTATACGGATAA | 0.384 | 1.74 | 0.713 | 0.324 | 1.4 | 3.82 | 0.334 | 3.01 | 0.691 | 3.52 | 3.12 | 3.42 | 3.43 | 0.73 | 3.05 | 5.11 | 1.91 | 0.829
CGAACTAGGTCAGAACAGCACAGTGAAGGATGAT | 7.06 | 7 | 0.891 | 0.278 | 0.531 | 0.247 | -0.0288 | 0.419 | 0.0797 | 2.92 | 1.96 | 2.44 | 3.04 | 0.779 | 1.28 | 1.16 | 0.326 | 0.463
GCTAGCAGGCCATTTCGGTCACTCAATGACGGGC | 0.656 | 0.325 | -0.625 | -0.867 | -0.364 | -0.577 | -0.577 | -0.28 | -1.42 | 1.07 | 1.03 | 0.276 | 0.793 | 0.0509 | -0.116 | 0.245 | -0.53 | -0.487
TCTTGTAGATCAAACGTTAAGAAAGCCGAAGCCT | 2.23 | 0.376 | 0.781 | 0.516 | -0.0553 | 0.00909 | -0.155 | 0.0712 | -0.409 | -0.19 | -0.779 | -0.146 | -0.238 | 0.749 | 0.138 | -0.412 | -0.567 | -0.573
CCTACTGGGCCATTCAGAGGTCGTTGATCATATG | 4.62 | 3.78 | -0.302 | 0.289 | 0.217 | 1.55 | 0.112 | 1.27 | -0.226 | 1.11 | 1.58 | 1.55 | 0.872 | 0.268 | 1.05 | 1.28 | 0.339 | 2.12
CCTTACGGGTAAAGGTTATAGCACGGGTGGTACG | -0.138 | 1.7 | -0.079 | -0.348 | 1.08 | 1.1 | 0.1 | 2.04 | 0.398 | 1.82 | 1.5 | 2.02 | 1.06 | -1.08 | 2.34 | 1.31 | 0.0229 | 0.43
TTTAGCAGGCCAGAGGGTCACTCAAGAGGTACGG | -0.256 | 1.03 | -0.784 | -1.27 | 0.57 | 1.55 | -0.341 | 2.18 | -0.62 | 2.05 | 2.65 | 2.51 | 2.02 | -0.755 | 2.32 | 1.6 | -0.313 | 0.332
TCATATAGGTAATACAAGTGAAAGTCGGCATCTA | 4.19 | 2.25 | 0.992 | 1.83 | 1.46 | 0.916 | 0.336 | 1.3 | 1.79 | 0.7 | 0.148 | 0.857 | 0.72 | 2.07 | 1.23 | 0.601 | 0.0151 | 0.435
CCTCGGAGGACAGAAGGTCAGAGCAGTCCGCTTT | 0.416 | 0.276 | -1.6 | -1.82 | 1.18 | 2.83 | -0.373 | 2.41 | 0.42 | 3.25 | 3.7 | 3.53 | 3.41 | 0.444 | 2.16 | 2.67 | -0.117 | 0.311
TCATATAGGTAAATGCTAGGTGGAAGTCCGATCT | 3.98 | 2.01 | 1.68 | 0.774 | 0.237 | 0.234 | 0.0145 | 0.241 | 0.904 | 0.253 | -0.19 | 0.303 | 0.0562 | 1.28 | 0.571 | 0.0546 | -0.18 | 0.0417
CCTCGGAGTACAGAAGGTCAGAGCTGTCCGCTTT | 0.368 | -0.113 | -0.995 | -1.23 | 1.8 | 1.83 | 0.165 | 2.18 | 0.283 | 2.69 | 3.15 | 2.77 | 2.95 | 0.9 | 2.37 | 2.3 | 0.111 | 0.59
TCAGACAGGTGACGGTAACTCAGGTACGCAGTCG | 2.24 | 1.37 | 0.209 | 0.0566 | 0.126 | 0.109 | -0.211 | 0.171 | 0.103 | 0.885 | 0.517 | 0.188 | 0.328 | 0.683 | 0.84 | 0.492 | 0.00718 | -0.0333
GTACCAAGGTGAATCGGTCGTTGATGAGTAGGCG | 1.93 | 2.44 | -0.354 | -0.848 | -0.00106 | -0.262 | -0.354 | 0.293 | -0.11 | 1.67 | 1.27 | 1.17 | 1.01 | -0.343 | 0.482 | 1.49 | 0.486 | -0.443
TAGCCTAGGTCATTAGGCCAGTATAGTACGCATC | 2.12 | 3.88 | 0.301 | -0.52 | 1.19 | 0.87 | -0.114 | 1.79 | 0.0486 | 3.24 | 2.93 | 3.47 | 3.8 | 1.54 | 2.1 | 2.4 | 0.34 | 0.922
GATGCTAGGTCAGGTTGGTCAGCTAACGGGTACG | 1.91 | 2.23 | -0.346 | -0.425 | 1.67 | 0.452 | 0.0675 | 0.755 | -0.108 | 3.46 | 3.1 | 2.37 | 3.92 | 0.468 | 1.16 | 1.92 | 0.898 | 0.958
